The record followed here is PubChem BioAssay AID463190 (Sanford-Burnham Center for Chemical Genomics, 2010).

Out of some 330,000 compounds screened, about 7,300 (2.2%) were called active. For the sample, actives were picked, then their nearest neighbours and some compounds at random. A number with no mark means an inactive call.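 Rule for the calls: active = inhibition of at least 40%; inactive = the rest.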

The assay is described as follows: growth inhibition of tim10-1 ts yeast – luminescence, uHTS, primary screen (AID 463190).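 Note: mutant grown at 25 °C; 0% = DMSO wells with yeast and 100% = wells holding no yeast.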 The following applies: S. cerevisiae tim10-1 ts strain growth, BacTiter-Glo, 24 h; at 20 µM; hits give high values.
`COc1c(C)c2c(c(O)c1C/C=C(\C)CCC(=O)O)C(=O)OC2`: the inhibition was 4.45%.

As to `COC(=O)c1ccc(/C=C2/C(=O)Oc3ccccc32)cc1`, the inhibition was 39.9%.

For the molecule `CSc1ccccc1NC(=O)COC(=O)CCCOc1ccc(C)cc1`, the inhibition is 7.06%.

Regarding `COc1ccc(C(=O)N2CC3(C)CC2CC(C)(C)C3)cc1OC` (stereo not drawn), the inhibition was 19.6%.

On to `O=S(=O)(c1cccs1)N1CCN(CCOc2ccccc2)CC1`, for which the inhibition is 8.64%.

With `NC(=O)CC[C@@H]1NC(=O)[C@H](CO)NC(=O)c2cc([N+](=O)[O-])cc(I)c2NCC[C@@H](C(N)=O)NC1=O`, the inhibition is -26.8%.

As for `NC(=O)NC(CC(=O)NNC(=O)c1ccccn1)c1ccc(Cl)cc1` (stereo not drawn), the inhibition is 8.52%.

For the molecule `CC(OC(=O)c1ccccc1OCc1ccc(Cl)cc1)C(N)=O` (stereo not drawn), the inhibition was -12.2%.

For the molecule `COc1ccc(C2(CNC(=O)C(c3ccccc3)c3ccccc3)CCOCC2)cc1OC`, the inhibition is 15.2%.

Regarding `COc1cc([N+](=O)[O-])ccc1NC(=O)CN1CCCC1`, the inhibition is 6.08%.

Regarding `O=C(Oc1cccc(C(=S)N2CCOCC2)c1)c1cccc(Cl)c1`, the inhibition is 39.2%.

Take `COC(=O)c1ccc(S(=O)(=O)N2CCc3ccccc3C2)cc1`: the inhibition is -7.78%.

For the molecule `c1ccc2c(c1)CCc1snnc1-2`, the inhibition is -9.47%.

As to `CCOC(=O)c1cn(CC)c2cc(F)c(F)cc2c1=O`, the inhibition was -8.23%.

Regarding `CCc1nnc(NC(=O)CSc2nnc(-c3ccncc3)n2Cc2ccccc2)s1`, the inhibition was 10.1%.

Take `O=C(NCC1CCCO1)C1CCN(C2CCN(C(=O)C3CCCCC3)CC2)CC1` (stereo not drawn): the inhibition is -2.3%.

Take `Cc1cccc(NC(=O)Nc2cccc(Oc3c(F)c(F)c(F)c(F)c3F)c2)c1`: the inhibition was 21.3%.

For the molecule `O=C1C=CC(=O)N1c1ccc(N2CCCCC2)cc1`, the inhibition is 93% (active).

As to `c1ccc(-c2nc(NCc3ccco3)c3ccccc3n2)cc1`, the inhibition is 51.3% (active).

`COc1ccccc1-n1ccnc(SCC(=O)NC2CCCCC2)c1=O`: the inhibition is 43.2% (active).

For the molecule `Cc1cc(C)cc(C(=O)NC(=S)Nc2ccc3[nH]c(=O)[nH]c3c2)c1`, the inhibition is 12.4%.

Turning to `COc1ccc(CCCc2nnc(SCc3nc4ccccc4c(=O)[nH]3)n2C)cc1`, the inhibition was 19.4%.

With `COc1ccc(-n2c(SCC(=O)NCc3ccco3)nnc2-c2c[nH]c3ccccc23)cc1`, the inhibition is 7.58%.

On to `COc1cc(C(=O)OCC(=O)NC(C)CCc2ccccc2)cc(OC)c1OC` (stereo not drawn), for which the inhibition was 13.5%.

As to `CS(=O)(=O)c1sc2nc(-c3ccccc3)cc(-c3ccccc3)c2c1N`, the inhibition was 49.2% (active).

In the case of `O=C(c1cc(C(=O)N2CCN(c3ccc(F)cc3)CC2)cc([N+](=O)[O-])c1)N1CCN(c2ccc(F)cc2)CC1`, the inhibition is -17.5%.

Consider `O=C(Nc1ccccc1)O/N=C1\CCCCC1c1ccc([N+](=O)[O-])cc1[N+](=O)[O-]` (stereo not drawn), for which the inhibition is 24.7%.

Consider `Nc1nc2n(n1)C(c1ccco1)CC(c1ccc(Cl)c(Cl)c1)N2` (stereo not drawn), for which the inhibition was 20.9%.

Regarding `O=C(O)C1CCN(c2ccc([N+](=O)[O-])cc2[N+](=O)[O-])CC1`, the inhibition was 4.89%.

Regarding `CC1=C(C(N)=O)C(c2ccc3c(c2)OCO3)n2nc(-c3cccc(C)c3)nc2N1` (stereo not drawn), the inhibition was 0.453%.

Regarding `CC1CCCCN1C(=S)NCc1ccccc1` (stereo not drawn), the inhibition was -0.074%.

Turning to `Nc1nonc1-n1nnc(C(=O)N/N=C/c2c[nH]c3ccccc23)c1-c1ccccc1`, the inhibition is 11.6%.

Turning to `COc1ccc(CCNC(=O)c2cnc(Cl)c(Cl)c2)cc1`, the inhibition is 17.4%.

Regarding `COC1=C(N2CCOCC2)C(=O)c2ccccc2C1=O`, the inhibition is 9.96%.

As to `COc1ccc([N+](=O)[O-])cc1NC(=O)CCc1ccccc1`, the inhibition was 27.1%.

As to `O=C(OCC(=O)N1CCCC1=O)c1cc(S(=O)(=O)N2CCOCC2)ccc1Cl`, the inhibition was -17.2%.

`COC(=O)c1cc(NC(=O)CC2C(=O)NCCN2C(=O)c2ccc(F)cc2)cc(C(=O)OC)c1` (stereo not drawn): the inhibition was -15.9%.

As for `C=CCNC(=O)CC12CC3CC(C1)CC(CC(=O)NCC=C)(C3)C2`, the inhibition is 9.8%.

As for `Cc1cc(C)n2nc(CNS(=O)(=O)c3c(F)c(F)c(F)c(F)c3F)nc2n1`, the inhibition was 3.29%.

For the molecule `CCN1CCN(C(c2cccnc2)c2cc(Cl)c3cccnc3c2O)CC1` (stereo not drawn), the inhibition is 50.7% (active).

For `COc1ccc(NCc2nnc(SCc3ccccc3)n2-c2ccc(OC)cc2)cc1`, the inhibition is 49.4% (active).

Consider `Cc1nc2ccccn2c1C(=O)NN=C1CCN(C)CC1`, for which the inhibition was 1.25%.

Consider `O=c1oc(-c2ccco2)nc2sc3c(c12)CCCCC3`, for which the inhibition was 41.5% (active).

Regarding `C=CCC1(CC=C)CCCN1C(=O)CC1C(=O)NCCN1Cc1ccccc1OC` (stereo not drawn), the inhibition was 7.02%.

Turning to `CN(C)CCNc1ccc(-c2n[nH]c(=O)c3ccccc23)cc1[N+](=O)[O-]`, the inhibition was 1.37%.

As for `COc1ccc(N2C(=O)CC(Sc3n[nH]c(-c4ccc(C)cc4)n3)C2=O)cc1` (stereo not drawn), the inhibition is 54.7% (active).

In the case of `COc1ccc(C(=O)C2CCCN(C(=O)c3cc4nc(C)cc(C)n4n3)C2)cc1F` (stereo not drawn), the inhibition was 26.4%.

As for `Cc1c(NC(=O)Nc2ccccc2Cl)sc(=S)n1C`, the inhibition was 12%.

As to `Cc1ccccc1Nc1nnc(SCC(=O)c2cc3ccccc3o2)s1`, the inhibition was 43.5% (active).

In the case of `O=C(COC(=O)c1ccccc1Br)Nc1nnc(-c2ccccc2)o1`, the inhibition is 0.631%.

As to `Cc1ccc2c(c1)nnc1nnc(SCC(=O)O)n12`, the inhibition is -10.5%.

With `CCCCOc1ccc(C(=O)NCC(=O)OCC(=O)N2CCN(S(=O)(=O)c3ccc(C)cc3C)CC2)cc1`, the inhibition is 15.7%.

Turning to `CCCCNC(=O)C(C)N(CCN(C)C)C(=O)CCCN1C(=O)NC(c2ccc(Cl)cc2)C(C(=O)OCc2ccccc2)=C1C` (stereo not drawn), the inhibition is 6.33%.

As to `Nc1ccccc1Sc1ccc(C(F)(F)F)cc1[N+](=O)[O-]`, the inhibition was 40.4% (active).

Consider `N/C(=N\OC(=O)Cc1ccccc1[N+](=O)[O-])c1ccc(Br)cc1`, for which the inhibition was 57% (active).

With `O=C(CSc1nccn1-c1cccc(F)c1)NC1CCCC1`, the inhibition is -5.65%.

Turning to `COc1ccc2c(c1)cc1n2CCN=C1NN`, the inhibition was 43.7% (active).

For `CCOc1ccc(C(C)NC(=O)CN2C(=O)NC3(CCCCC3)C2=O)cc1OCC` (stereo not drawn), the inhibition was 0.453%.

As to `O=C(Nc1cccc(Cl)c1)c1cc(S(=O)(=O)N2CCCCC2)c[nH]1`, the inhibition was -3.59%.

On to `Nc1c(N(CCO)C(=O)C2CCCCC2)c(=O)[nH]c(=O)n1Cc1ccccc1`, for which the inhibition was 15.1%.

As for `COc1cccc(C(=O)N/N=C(\C)c2cccc(NC(=O)c3ccc(F)cc3)c2)c1OC`, the inhibition was 20.1%.

For `O=C(Nc1ccccc1)c1nnsc1S(=O)(=O)c1ccc(Cl)cc1`, the inhibition is 87.7% (active).

In the case of `Cn1cc(CN2CCCCC2c2ccccn2)c(-c2ccc3c(c2)OCCO3)n1` (stereo not drawn), the inhibition was 9.13%.

Turning to `COc1ccccc1C(=O)NCCn1cc(SCC(=O)NCc2ccco2)c2ccccc21`, the inhibition was 29.1%.

Consider `O=C(Nc1ccncc1)c1ccccc1[N+](=O)[O-]`, for which the inhibition is 0.557%.

In the case of `CCOC(=O)C1=C(C)N=c2s/c(=C\C(=O)OC)c(=O)n2C1c1ccc(OC)cc1` (stereo not drawn), the inhibition was 42.2% (active).

In the case of `COCCn1nnnc1CN1CCC(NC(=O)Nc2cccc(OC)c2)CC1`, the inhibition was -0.459%.

Take `CC1CCN(CCCNC(=O)CN2C(=O)CSc3ccc(S(=O)(=O)N4CCCCC4)cc32)CC1`: the inhibition is 25.2%.

As for `CC(C)(C)Nc1nc(-c2ccccn2)nc2ccccc12`, the inhibition was -7.74%.

Turning to `CC1=C(/C=C/C(C)=C/C=C/C(C)=C/C=C/C=C(C)/C=C/C=C(C)/C=C/C2=C(C)CCCC2(C)C)C(C)(C)CCC1`, the inhibition was 10.6%.

Consider `Cc1[nH]c(=O)c(C(=O)/C=C/c2ccccc2)c2c1CCCC2`, for which the inhibition was 46.1% (active).

As for `Nc1ccccc1/C=N\N=C/c1ccccc1N`, the inhibition was 7.02%.

For `CC(=O)Oc1cccc(C(=O)Nc2ccccc2NC(=O)c2cccc(OC(C)=O)c2)c1`, the inhibition is -9.31%.

Take `COc1ccc(CCNC(=O)COC(=O)c2ccc[nH]c2=O)cc1`: the inhibition was 7.85%.

For `COc1ccc(-c2cn[nH]c2-c2ccc(OC)cc2)cc1`, the inhibition is 38.8%.

With `CN1CCN(c2ccccc2NC(=O)COc2ccc(C3CCCCC3)cc2)CC1`, the inhibition is 42.9% (active).

Regarding `CN(CC(=O)O)C(=O)c1ccccc1`, the inhibition was -0.243%.

Take `Cc1ccc(NS(=O)(=O)c2ccc(C(=O)NCCCN3CCOCC3)cc2)cc1`: the inhibition is -36%.

Turning to `CCOc1ccc(-n2c(SC(C)C(=O)OC)nc3c(c2=O)SCC3)cc1` (stereo not drawn), the inhibition was 10.7%.

As to `Cc1cc(Nc2ccc(Br)cc2)nc2ccccc12`, the inhibition is 29.6%.

In the case of `O=C(Nc1nnc(CCOCCOCCc2nnc(NC(=O)c3ccco3)s2)s1)c1ccco1`, the inhibition was -13%.

As for `S=C(NCc1cccnc1)Nc1ccc(Cl)cc1Cl`, the inhibition is 15%.

`COc1cc(Cl)ccc1OCc1cc(C(=O)N(C)CCc2c(C)n[nH]c2C)no1`: the inhibition is 7.82%.

Consider `CCCN(c1ccc(C)cc1)c1nc(=O)c2cccnc2s1`, for which the inhibition is 15.2%.

With `COC(=O)COc1ccc(C2NC(=O)NC(C)=C2C(=O)NCc2ccccc2)cc1OC` (stereo not drawn), the inhibition is 1.06%.

Regarding `O=C(O)CCCC(=O)N1N=C(c2ccco2)CC1c1ccco1` (stereo not drawn), the inhibition is -34.5%.

As to `COC(=O)N/N=C/c1ccc(/C=N/NC(=O)OC)cc1`, the inhibition was 7.21%.

Regarding `CCc1nccn1S(=O)(=O)c1cccc([N+](=O)[O-])c1`, the inhibition is -8.99%.

In the case of `O=C(O)c1ccccc1CSc1nc2ccccc2s1`, the inhibition is 2.18%.

With `Cc1ccc(C(C[N+](=O)[O-])c2c(C)cc3ccccn23)cc1` (stereo not drawn), the inhibition is 41.6% (active).

As to `CCOC(=O)c1c(CN2CCOCC2)n(-c2ccccc2)c2ccc(O)cc12`, the inhibition is 45% (active).

As to `COc1ccc2c(CC(=O)N3CCc4cc(OC)c(OC)cc4C3)coc2c1`, the inhibition was 8.12%.

Consider `O=C(NCc1ccncc1)c1ccc(NS(=O)(=O)c2cccc([N+](=O)[O-])c2)cc1`, for which the inhibition is -9.55%.

For orientation: inhibition means the relative decrease from the control value, in per cent.
